Screening data: PubChem BioAssay, National Center for Advancing Translational Sciences (NCATS)
Rab9 promoter act = Rab9 promoter activation; Huh7 Rab9 promoter-luciferase reporter, luminescence, 24 h; Potency, µM (doses to about 9.22 µM), hits mostly activators; hit rate 2.8% among 320,000; AID 485297; note: nearly all actives have a fitted effect of over 60% in size
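Rab9 promoter-driven luciferase in stably transfected Huh7 cells; 1500 cells/well rested 2 h, exposed to compound in DMSO for 24 h at 37 °C, 5% CO2. Luminescence read 10 min after adding luciferase reagent at ambient temperature.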
uPA surface inh = cell surface uPA generation inhibition; cell surface uPA generation assay, qHTS; Potency, µM (top dose mostly 38.3 µM), usual class: inhibitors; hit rate 0.31% among 330,000; AID 540303; active = well fitted inhibition curve with a large enough effect; inconclusive = small, poorly fitted or top-dose-only effect; inactive = no such curve, though single readings can be large or run the other way; tested in mouse RAW 264.7 cells; note: nearly all actives have a fitted effect of over 55% in size
ELG1 genotox = inducers of genotoxicity in HEK293T ELG1-luciferase cells. HEK293T ELG1-luciferase reporter, luminescence, 16 h. AID 504466. Potency, µM (highest dose often 46 µM), most hits filed as activators. hit rate 1.3% among 330,000; note: nearly all actives have a fitted effect of over 60% in size
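DMSO vehicle served as control against compound-treated ELG1-luciferase HEK293T cells; exposure lasted 16 hr at 37 °C and 5% CO2, followed by ONE-Glo luminescence detection after 30 min.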
SMN2 splice up = increases expression of the SMN2 splice variant; HEK293 SMN2-luciferase splicing reporter, luminescence, 30-36 h; Potency, µM (doses to about 46.1 µM), actives largely listed as activators; hit rate 2.8% among 210,000; AID 1458; note: nearly all actives have a fitted effect of over 55% in size
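qHTS luciferase splicing reporter: luminescence rises when SMN2 exon 7 is included in transfected HEK293 cells. Compound exposure lasted 30-36 h at 37C, with 4.5 mM final sodium butyrate as control, followed by a ONE-Glo read.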
FLuc modulator = firefly luciferase modulation, counter-screen for miR-21 project | Potency, µM (top dose mostly 57.5 µM), hits mostly inhibitors | AID 588342 | purified FLuc, Km substrates, luminescence inhibition | hit rate 6.9% among 360,000; note: nearly all actives have a fitted effect of over 55% in size
Target sequence (P08659 whole entry, looked up): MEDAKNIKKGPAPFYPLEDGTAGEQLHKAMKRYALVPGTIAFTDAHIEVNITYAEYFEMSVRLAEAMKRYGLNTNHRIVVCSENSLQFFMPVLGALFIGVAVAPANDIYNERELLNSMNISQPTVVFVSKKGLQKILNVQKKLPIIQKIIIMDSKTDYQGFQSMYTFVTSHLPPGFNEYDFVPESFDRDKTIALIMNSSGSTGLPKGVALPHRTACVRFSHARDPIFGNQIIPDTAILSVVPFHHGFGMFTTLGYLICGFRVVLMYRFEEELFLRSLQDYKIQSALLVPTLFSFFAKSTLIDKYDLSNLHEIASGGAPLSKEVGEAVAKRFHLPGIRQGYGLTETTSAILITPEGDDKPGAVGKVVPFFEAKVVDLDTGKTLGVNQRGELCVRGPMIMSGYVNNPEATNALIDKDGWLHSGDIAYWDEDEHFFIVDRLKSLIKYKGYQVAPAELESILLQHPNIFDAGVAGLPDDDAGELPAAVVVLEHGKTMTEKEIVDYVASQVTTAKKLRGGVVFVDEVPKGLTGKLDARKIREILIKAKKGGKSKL
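Biochemical qHTS of compounds, final roughly 60 µM downward over six points, against 10 nM purified firefly luciferase using Km concentrations of substrates (10 uM D-luciferin, 10 uM ATP) in Tris acetate pH 7.5 buffer; luminescence output.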
NPC1 promoter act = NPC1 promoter activation | Huh7 NPC1 promoter luciferase reporter, 24 h | Potency, µM (series often up to 9.22 µM), hits mostly activators | hit rate 2.4% among 320,000 | AID 485313; note: nearly all actives have a fitted effect of over 60% in size
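Huh7 cells stably carrying NPC1 promoter–luciferase, plated in Opti-MEM with 10% FBS for 2 h, were exposed to compound in DMSO for 24 h at 37 °C; luciferase reagent was added for 10 min and luminescence read.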
Numbers stand for hits; - = inactive; ? = inconclusive; . = no result shown; [ ] = dose if it differs, or a comment. Rows were chosen to be rich in hits. Some 7.3% of all compounds tested hit in one or more screens of this group. Unless noted, calls come from the whole dose curve; as a rule, active = well fitted curve in the direction sought with a large enough effect; inconclusive = small, poorly fitted or top-dose-only effect, or another doubt; inactive = no such curve, though single readings can be large; an effect the other way counts as inactive or inconclusive.

SMILES	Rab9 promoter act	uPA surface inh	ELG1 genotox	SMN2 splice up	FLuc modulator	NPC1 promoter act
O=C(CSc1nccn1Cc1ccc(Cl)cc1)Nc1ccc2c(c1)OCCO2	.	.	.	.	-	.
c1ccc(SCc2nc(-c3cccnc3)no2)cc1	1.4µM	-	3.7µM	11µM	11µM	2µM
CCC(C)(C)C1CCC(=NNc2nc3ccccc3[nH]2)CC1 (centres undefined)	-	-	-	-	12µM	-
COc1ccc(/C=C/C(=O)Nc2ccccc2C(F)(F)F)cc1OC	-	-	-	.	-	-
COc1ccc(CCNC(=O)c2ccc3c(c2)N(Cc2ccc(Cl)cc2)C(=O)c2ccccc2S3)cc1OC	.	.	.	.	-	.
COc1ccc2nc(SCC(=O)NC(C)C)[nH]c2c1	-	-	-	-	-	-
CN1CCN(C(=O)c2ccccc2-c2nc(-c3ccc(Cl)cc3)no2)CC1	-	-	-	.	-[2.3 µM]	-
CCCCCc1nnc(NC(=O)C2COc3ccccc3O2)s1 (centres undefined)	-	-	?	-	?	-
O=c1cc(-c2ccccc2Cl)oc2c(Br)ccc(O)c12	3.5µM	-	?	10µM	12µM	?
S=c1[nH]nc(-c2ccc3ccccc3n2)o1	-	-	-	-	?	-
CC1Cc2ccccc2N1C(=O)CN1CCC(C(N)=O)CC1 (centres undefined)	-	-	-	-	-	-
O=S(=O)(NCC(c1cccs1)S(=O)(=O)c1ccccc1)c1ccc(F)cc1 (centres undefined)	.	.	.	.	-	.
O=C(N=Nc1c(O)[nH]c2ccccc12)c1ccc2c(c1)OCO2	0.56µM	?	?	11µM	0.6µM	2.2µM
COc1ccc(OCCC(=O)N2CCOCC2)cc1	-	-	-	-	-	-
CCOCC(=O)Nc1ccc(OCc2ccccc2)cc1	?	-	?	?	16.9µM	-
N#Cc1c(Cl)nsc1NC(=O)c1ccccc1	-	?	-	-	15.1µM	-
O=S(=O)(c1cc(-c2nc3ccccc3s2)ccc1Cl)N1CCOCC1	-	.	-	-	-	-
CCn1c(=O)c2cc(C(=O)NCc3cc(OC)ccc3OC)sc2c2ccccc21	.	.	.	-	-	.
Cc1ccccc1Nc1c(-c2ccsc2)nc2c(C)cccn12	.	.	.	13µM	?	.
CC(C)c1ccc(/C=N/NC(=O)c2cccc(Cl)c2)cc1	2.8µM	-	21µM	16µM	2.7µM	2.8µM
COc1ccc(-c2cnnc(N/N=C/c3ccc(O)c(O)c3)n2)cc1	-	-	-	?	2.7µM	-
CN1CC(=O)N/C1=N/C(=O)Nc1cccc(Cl)c1	?	.	.	-	.	?
Fc1ccc(N2CCN(c3cnc4ccccc4n3)CC2)cc1	3.5µM	-	?	.	11µM	2.8µM
Cn1c(=O)[nH]c2nnc(-c3ccc(Cl)c(Cl)c3)nc2c1=O	?	-	?	.	3.4µM	0.71µM
CCOc1ccccc1N1CCN(S(=O)(=O)c2cc(C)ccc2OC)CC1	2.51µM	-	?	.	16.9µM	?
SMILES	Rab9 promoter act	uPA surface inh	ELG1 genotox	SMN2 splice up	FLuc modulator	NPC1 promoter act
O=C(NCCc1ccccc1)Nc1ccc2c(c1)OCO2	1.4µM	?	?	14µM	11µM	2.5µM
CCN(CC)c1ccc(/C=N/NC(=O)CNC(=O)/C=C/c2ccco2)cc1	-	-	-	.	24µM	-
O=C(NCc1ccco1)c1ccc2c(c1)N(Cc1ccc(Cl)cc1)C(=O)c1ccccc1S2(=O)=O	.	.	.	-	-	.
NC(=O)c1cc(S(=O)(=O)NCC2CCC(C(=O)Nc3cccc(Cl)c3)CC2)cs1 (centres undefined)	.	.	.	.	-	.
CCOC(=O)Cn1nnc(-c2ccc(SC)cc2)n1	-	-	-	-	12µM	-
CCCSc1nnc(Nc2ccccc2C)s1	2.8µM	-	?	?	19µM	-
CC(OC(=O)/C(C#N)=C/c1ccc(N(C)C)cc1)C(=O)N(C)c1ccccc1 (centres undefined)	-	-	-	.	?	-
CC(C)CC1c2[nH]c3ccccc3c2CCN1C(=O)c1cnccn1 (centres undefined)	3.5µM	-	?	.	11µM	3.5µM
CCCn1nnc(NC(=O)c2ccccc2Cl)n1	?	-	-	-	?	?
O=C(Nc1nncs1)c1ccc2c(c1)OCO2	-	-	?	.	15.1µM	-
COc1cccc(NC(=O)Nc2cc(C)ccc2F)c1	-	-	-	-	24µM	-
Clc1ccc(-c2noc3ncnc(N4CCCCC4)c23)cc1	.	.	.	-	-	.
CC(C)n1c(SCC(=O)Nc2nncs2)nnc1-c1ccco1	-	-	-	.	-	-
COc1ccc(-c2csc3nc[nH]c(=O)c23)cc1OC	-[1.84 µM]	-	-	.	-	-
O=C(NNc1ccccc1)Nc1ccccc1F	-	-	-	.	19µM	-
N#Cc1cnc(Nc2nc3ccccc3o2)nc1-c1ccccc1	?	-	-	-	-	-
O=C(NCc1ccccc1Cl)c1ccccc1NC(=O)c1nsc2ccccc12	.	.	.	.	17µM	.
c1csc(-c2nnc3ccccn23)c1	-	-	-	0.0028µM	-	-
Cc1nc(N2CCOCC2)c2nc(-c3ccccc3)n(CC(C)(C)CN(C)C)c2n1	.	.	.	-	.	.
N#Cc1ccccc1NC(=O)CN1C(=O)NC(Cc2c[nH]c3ccccc23)C1=O (centres undefined)	-	?	-	.	9.53µM	-
Cc1ccccc1OCC(=O)Nc1ccc2nc(SCC(=O)N(C)c3ccccc3)sc2c1	.	.	.	.	-	.
O=[N+]([O-])c1ccc(N2CCN(c3ccccc3)CC2)nc1	-	-	-	.	-	-
